Sampled rows, rich in hits. Any-hit rate of the full collection: about 2.1%.
PTAP TSG101 blk – qHTS Assay for Iinhibitors of HIV-1 Budding by Blocking the Interaction of PTAP/TSG101; Tumor susceptibility gene 101 protein (Homo sapiens), Q99816; Fluorescence polarization, FITC-PTAP peptide / Tsg101 binding; Potency, µM (highest dose often 115 µM), inactives show top-dose activity change, negative = inhibition, most hits filed as inhibitors; 340,000 tested, under 10 active; AID 493005, 2010; active = well fitted inhibition curve with a large enough effect in the main read-out, with a control signal flat, not every such curve was filed as active; inconclusive = small, poorly fitted or top-dose-only effect, or effect the other way, or a change in a side signal; inactive = no such curve, though single readings can be large or run the other way; also: % of control where 0% means no effect
Target sequence (Q99816 whole entry, looked up): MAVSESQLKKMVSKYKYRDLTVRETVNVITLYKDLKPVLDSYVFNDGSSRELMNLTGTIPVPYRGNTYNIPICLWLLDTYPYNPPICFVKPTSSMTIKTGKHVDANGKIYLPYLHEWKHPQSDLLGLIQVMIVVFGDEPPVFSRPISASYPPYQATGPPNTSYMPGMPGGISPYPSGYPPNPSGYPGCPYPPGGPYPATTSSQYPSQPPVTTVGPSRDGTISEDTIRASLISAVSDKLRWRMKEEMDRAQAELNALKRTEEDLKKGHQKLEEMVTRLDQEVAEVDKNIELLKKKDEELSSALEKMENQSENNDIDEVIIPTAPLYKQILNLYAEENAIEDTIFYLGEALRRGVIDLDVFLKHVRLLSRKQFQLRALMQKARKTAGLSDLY
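Steps: Tsg101 binding domain dispensed (10 uM final), compounds pinned in DMSO, FITC-labeled PTAP-motif peptide added (50 nM final); after 20 min binding at room temperature, polarization measured.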
TDP-43 yeast inh – qHTS of TDP-43 Inhibitors; AID 652104, 2013; Potency, µM (titrated, usually from 46.1 µM), for the others: top-dose growth rescue (activation), most hits filed as activators; TDP-43 expressing yeast growth rescue, BacTiter-Glo, 24 h; 1.8% of 410,000 active; also: % of control where 0% means no effect; nearly all actives have a fitted effect of over 50% in size
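In this qHTS, compounds that restore growth of yeast expressing TDP-43 appear as activators. Cells (OD600=0.02, galactose medium, raffinose-pregrown) are incubated with compound 24 hr at 30 deg C and growth is quantified by BacTiter-Glo.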
Abeta yeast res – qHTS for compounds that reverse cellular toxicity of Amyloid beta (A-beta) peptide in yeast: Primary Screen | yeast expressing A-beta42, growth rescue, OD600, 48 h; response scale: 0% DMSO, 100% iron-clioquinol control | Potency, µM (series often up to 46.1 µM), most hits filed as activators | 0.063% of 410,000 active | AID 1347071, 2019; also: nearly all actives have a fitted effect of over 55% in size
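Yeast growth medium received pinned compounds, then yeast cells expressing toxic A-beta were added; plates incubated at 30 C for 48 hr. Growth read as absorbance at 600 nm, normalized to DMSO and equimolar FeCl3 plus clioquinol controls.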
FUS yeast rescue – qHTS for Suppressors of FUS Proteinopathy: Primary screen using FUS-linked yeast assay. S. cerevisiae FUS-expressing, growth rescue, OD600, 24 h. Potency, µM (top dose mostly 76.6 µM), most hits filed as activators. 0.24% of 390,000 active. AID 1347120, 2019;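 also: plate controls were DMSO vehicle for no effect and reference control for full effect; nearly all actives have a fitted effect of over 55% in size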
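Restored growth of FUS-toxic S. cerevisiae, read as 600 nm absorbance after 24 h at 30C in galactose medium (starting OD 0.005). Controls CP55940 and DMSO.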
aSyn rescue – qHTS of alpha-syn Inhibitors. Yeast expressing alpha-synuclein, growth rescue, BacTiter-Glo, 24 h. Potency, µM (doses to about 46.1 µM), for inactives: at the top dose growth rescue (activation), hits mostly activators. 0.14% of 370,000 active; also: % of control where 0% means no effect; nearly all actives have a fitted effect of over 65% in size
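Screening used galactose-induced yeast with toxic alpha-synuclein levels, exposed to compound for 24 hr at 30 deg C. Cell growth, read with BacTiter-Glo luminescence, gave the measured signal.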
* hit, by the source's call; [ ] = remark or other dose. Unless noted, calls follow the shape of the dose curve; as a rule, active = well fitted curve in the direction sought with a large enough effect; inconclusive = small, poorly fitted or top-dose-only effect, or another doubt; inactive = no such curve, though single readings can be large; an effect the other way counts as inactive or inconclusive. Potency is read from the fitted curve at half-maximal effect.

Screening COc1ccc(NC(=S)NNC(=O)C2CC2c2ccc(C)cc2)cc1 (configuration not stated) returned PTAP TSG101 blk 1%, TDP-43 yeast inh inconclusive, Abeta yeast res inactive and aSyn rescue 4%.
`COC(=O)c1ccccc1N(C)S(=O)(=O)c1cc2c3c(c1)CC(=O)N3CCC2` gave TDP-43 yeast inh 14%[9.22 µM], Abeta yeast res inactive and FUS yeast rescue inactive.
Screening CC(=O)N1CCC2(CC1)OC(=O)C(C)=C2C(=O)NCc1ccc(Cl)cc1 returned TDP-43 yeast inh 2%, Abeta yeast res inactive and FUS yeast rescue inactive.
COC(=O)Cn1c(SCCOc2ccccc2Cl)nc2ccccc21 was read as TDP-43 yeast inh 28µM*, Abeta yeast res inactive and FUS yeast rescue inactive.
Screening O=C(N/N=C/C(Br)=C/c1ccccc1)c1ccccc1F returned PTAP TSG101 blk 0%, TDP-43 yeast inh 14µM*, Abeta yeast res inactive, FUS yeast rescue inactive and aSyn rescue -16%.
`Cc1ccc(S(=O)(=O)N2CCN(c3nc(-n4cccn4)nc4ccccc34)CC2)cc1` gave aSyn rescue 6%.
For CCN1CCCCC(NC(=O)c2ccc(Cl)cc2Cl)C1=O (configuration not stated) the results were FUS yeast rescue inactive.
CCOC(=O)c1cnc2ccc(OCC)cc2c1N(C)Cc1ccccc1 was read as PTAP TSG101 blk 1%, TDP-43 yeast inh 22µM*, Abeta yeast res inactive, FUS yeast rescue inactive and aSyn rescue 14%.
`Cc1ccc(C(=O)c2ccc(O)cc2)cc1C` gave PTAP TSG101 blk -6%, TDP-43 yeast inh 18µM*, Abeta yeast res inactive, FUS yeast rescue inactive and aSyn rescue 0%.
For O=C(Nc1ccc(S(=O)(=O)Nc2ncccn2)cc1)c1nn(Cc2ccccc2)c(=O)c2ccccc12 the results were PTAP TSG101 blk 2%, TDP-43 yeast inh 1%, Abeta yeast res inactive, FUS yeast rescue inactive and aSyn rescue -2%.
O=C(OCc1ccc([N+](=O)[O-])cc1)C1CCN(S(=O)(=O)c2ccccc2)CC1 was read as PTAP TSG101 blk 1%, TDP-43 yeast inh 10µM*, Abeta yeast res inactive, FUS yeast rescue inactive and aSyn rescue 0%.
Screening COc1cccc(C(O)c2nc(-c3cccc(F)c3)cs2)c1 (configuration not stated) returned TDP-43 yeast inh 22µM*, Abeta yeast res inactive, FUS yeast rescue inactive and aSyn rescue 17%.
COC(=O)C1=C2c3[nH]c4ccccc4c3CCN2C(=O)CC1 was read as PTAP TSG101 blk -1%, TDP-43 yeast inh 10µM*, Abeta yeast res inactive, FUS yeast rescue inactive and aSyn rescue 10%.
O=C(NCCc1csc(-c2ccc(F)cc2)n1)c1cccs1 was read as TDP-43 yeast inh 11µM*, Abeta yeast res inactive and FUS yeast rescue inactive.
Cc1c(C(=O)Nc2ccc(F)cc2F)nnn1-c1ccccc1Br was read as TDP-43 yeast inh 32µM*, Abeta yeast res inactive and FUS yeast rescue inactive.
CC(C)CN1C(=O)C[C@@]2(C(=O)N(C)c3ccc(NS(=O)(=O)C4CCCCC4)cc32)C1c1ccccc1 (some centres not stated) was read as FUS yeast rescue inactive.
CCCC1CCC2(CC1)CCC2OC(=S)Nc1cccc(Cl)c1 (configuration not stated) was read as FUS yeast rescue inactive.
For O=C(NC1CC1)C1Nc2ccc(OC(F)(F)F)cc2C2C=CCC12 (configuration not stated) the results were PTAP TSG101 blk -1%, TDP-43 yeast inh 5%, Abeta yeast res inactive, FUS yeast rescue inactive and aSyn rescue -7%.
CC(C)(C)NC(=S)N1CCC(C(=O)c2ccc(F)cc2)CC1 was read as PTAP TSG101 blk -3%, TDP-43 yeast inh 20%, Abeta yeast res inactive, FUS yeast rescue inactive and aSyn rescue 5%.
For O=C(OC(C(=O)N1CCOCC1)c1ccccc1)c1c2c(nc3ccccc13)CCCC2 (configuration not stated) the results were aSyn rescue -3%.

Screening results: PubChem BioAssay, National Center for Advancing Translational Sciences (NCATS)
